In PubChem BioAssay (NCI):
About 83,000 compounds went through this panel and 20% of them were active in at least one assay; those are over-represented in the sample as a whole.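 Single-concentration screen, 48 h exposure, 96-well plates. Endpoint: percent growth. Below 10 = active.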 The source made the active and inactive calls.

Key:
Test in all cases: NCI-60 one-dose screen, 48 h (100 = growth as untreated, 0 = no growth, -100 = all killed)
Conditions in all cases: 10 µM unless noted
NCI-H23 lung = test system: NCI-H23 lung
NCI-H226 lung = test system: NCI-H226 lung
NCI-H322M lung = test system: NCI-H322M lung
HOP-62 NSCLC = test system: HOP-62 NSCLC
HOP-92 NSCLC = test system: HOP-92 NSCLC
NCI-H522 lung = test system: NCI-H522 lung
786-0 renal = test system: 786-0 renal
COLO 205 colon = test system: COLO 205 colon
DU-145 prostate = test system: DU-145 prostate
K-562 leukemia = test system: K-562 leukemia
MALME-3M melanoma = test system: MALME-3M melanoma
MDA-MB-231 breast = test system: MDA-MB-231 breast
RXF 393 renal = test system: RXF 393 renal
SF-268 CNS = test system: SF-268 CNS
SF-295 CNS = test system: SF-295 CNS
SF-539 CNS = test system: SF-539 CNS
UACC-257 melanoma = test system: UACC-257 melanoma
M14 melanoma = test system: M14 melanoma
A549/ATCC NSCLC = test system: A549/ATCC NSCLC

Measured: growth

CN1/C(=C/C=C/c2n(Cc3ccc4ccccc4c3)c(Cl)c(Cl)[n+]2Cc2ccc3ccccc3c2)Oc2ccccc21
inactive: K-562 leukemia 89.4%
active: NCI-H23 lung -80% | NCI-H226 lung -75.4% | NCI-H322M lung -10.6% | HOP-62 NSCLC -85.7% | HOP-92 NSCLC -81% | NCI-H522 lung -81.6% | 786-0 renal -82.6% | COLO 205 colon -80.1% | DU-145 prostate -86.6% | MALME-3M melanoma -97.1% | MDA-MB-231 breast -94% | RXF 393 renal -88.2% | SF-268 CNS -69.4% | SF-295 CNS -68.4% | SF-539 CNS -94% | UACC-257 melanoma -77.9% | M14 melanoma -77%

O=C(CN1C(=O)c2ccccc2S1(=O)=O)Nc1nc(-c2cc3ccccc3oc2=O)cs1
inactive: NCI-H23 lung 110% | NCI-H226 lung 94.4% | NCI-H322M lung 97.3% | HOP-62 NSCLC 105% | HOP-92 NSCLC 96.4% | NCI-H522 lung 92.2% | A549/ATCC NSCLC 104% | 786-0 renal 91.8% | COLO 205 colon 117% | DU-145 prostate 108% | K-562 leukemia 100% | MALME-3M melanoma 101% | MDA-MB-231 breast 114% | RXF 393 renal 105% | SF-268 CNS 95.7% | SF-295 CNS 102% | SF-539 CNS 95.8% | UACC-257 melanoma 99.8% | M14 melanoma 106%

Nc1ncc(-c2ccc3ncnc(N4CCc5cc(F)c(Cl)cc54)c3c2)cn1
active: RXF 393 renal 1.88%
inactive: NCI-H23 lung 58.8% | NCI-H226 lung 33.6% | NCI-H322M lung 25.1% | HOP-62 NSCLC 28.7% | HOP-92 NSCLC 11.5% | NCI-H522 lung 44.1% | A549/ATCC NSCLC 28.5% | 786-0 renal 26% | COLO 205 colon 51.5% | DU-145 prostate 33.4% | K-562 leukemia 61.4% | MALME-3M melanoma 53.6% | MDA-MB-231 breast 30% | SF-268 CNS 39.8% | SF-295 CNS 56.2% | SF-539 CNS 48.5% | UACC-257 melanoma 67.6% | M14 melanoma 61.1%

Cc1csc(Nc2nc(-c3cccc(Cl)c3)nc(C(Cl)(Cl)Cl)n2)n1
active: NCI-H322M lung -23.1% | COLO 205 colon -38.6% | DU-145 prostate -30.4% | MDA-MB-231 breast 9.88% | RXF 393 renal -2.8%
inactive: NCI-H23 lung 79% | NCI-H226 lung 95.6% | HOP-62 NSCLC 20.3% | HOP-92 NSCLC 32.7% | NCI-H522 lung 83.6% | 786-0 renal 59.5% | K-562 leukemia 65.6% | MALME-3M melanoma 102% | SF-268 CNS 65.8% | SF-295 CNS 34.1% | SF-539 CNS 34% | UACC-257 melanoma 36.2% | M14 melanoma 88.3%

O=C1C(Nc2ccc(Br)cc2)=C(I)C(=O)c2ncccc21
active: HOP-92 NSCLC -82.6% | NCI-H522 lung -46.2% | K-562 leukemia 5.98% | MALME-3M melanoma -6.23% | MDA-MB-231 breast 6.88%
inactive: NCI-H23 lung 10.6% | NCI-H226 lung 87.3% | NCI-H322M lung 84.4% | HOP-62 NSCLC 42.1% | A549/ATCC NSCLC 46.8% | 786-0 renal 44.4% | COLO 205 colon 23.5% | DU-145 prostate 20.5% | RXF 393 renal 45.8% | SF-268 CNS 46.2% | SF-295 CNS 86.6% | SF-539 CNS 15.3% | UACC-257 melanoma 49.3% | M14 melanoma 10.4%

CO[C@H]1/C=C/O[C@@]2(C)Oc3c(C)c(O)c4c(O)c(c5c(nc6cc(C)ccn65)c4c3C2=O)NC(=O)/C(C)=C\C=C\[C@H](C)[C@H](O)[C@@H](C)C(O)[C@@H](C)[C@H](OC(C)=O)[C@@H]1C (stereo not given in full)
inactive: NCI-H23 lung 99.6% | NCI-H226 lung 96.1% | NCI-H322M lung 97.4% | HOP-92 NSCLC 98.7% | NCI-H522 lung 91.1% | A549/ATCC NSCLC 104% | 786-0 renal 95.3% | DU-145 prostate 114% | K-562 leukemia 95.3% | MALME-3M melanoma 93.4% | MDA-MB-231 breast 104% | RXF 393 renal 111% | SF-268 CNS 102% | SF-295 CNS 102% | SF-539 CNS 105% | UACC-257 melanoma 106% | M14 melanoma 94.4%
active: HOP-62 NSCLC 3.22% | COLO 205 colon 0.546%

CNC(=O)c1cc(Oc2ccc3nc(NC(=O)c4cc(C(F)(F)F)cc(C(F)(F)F)c4)sc3c2)ccn1
inactive: NCI-H23 lung 20.2% | NCI-H226 lung 23.3% | NCI-H322M lung 15.1% | HOP-62 NSCLC 16.3% | A549/ATCC NSCLC 17.8% | COLO 205 colon 19.1% | DU-145 prostate 27.5% | K-562 leukemia 13.3% | SF-268 CNS 23.6% | SF-539 CNS 19.1% | M14 melanoma 22%
active: HOP-92 NSCLC -32.5% | NCI-H522 lung -9.54% | 786-0 renal 9.65% | MALME-3M melanoma 2.93% | MDA-MB-231 breast 8.74% | RXF 393 renal -3.77% | SF-295 CNS 3.03% | UACC-257 melanoma 0.459%

COc1ccc(C2=NN(C=O)C(c3ccc(Oc4nc5c(c(=O)n(C)c(=O)n5C)n4C)c(OC)c3)C2)cc1 (stereo not given)
active: UACC-257 melanoma -10.3%
inactive: NCI-H23 lung 80.7% | NCI-H226 lung 82.4% | NCI-H322M lung 76.6% | HOP-62 NSCLC 87% | NCI-H522 lung 92.9% | A549/ATCC NSCLC 56.6% | 786-0 renal 103% | COLO 205 colon 91.5% | DU-145 prostate 60.9% | K-562 leukemia 89.9% | MALME-3M melanoma 102% | MDA-MB-231 breast 77.6% | RXF 393 renal 110% | SF-268 CNS 57.8% | SF-295 CNS 75.5% | SF-539 CNS 110% | M14 melanoma 68.9%

CC(C)(C)CC(C)(C)Nc1c(-c2c(O)c3ccccc3oc2=O)nc2sccn12
inactive: NCI-H23 lung 97.9% | NCI-H226 lung 88.9% | NCI-H322M lung 86.7% | HOP-62 NSCLC 85% | HOP-92 NSCLC 107% | NCI-H522 lung 83% | A549/ATCC NSCLC 90.8% | 786-0 renal 109% | COLO 205 colon 102% | DU-145 prostate 113% | K-562 leukemia 101% | MALME-3M melanoma 94% | MDA-MB-231 breast 93% | RXF 393 renal 103% | SF-268 CNS 105% | SF-295 CNS 98.8% | SF-539 CNS 101% | UACC-257 melanoma 81.4% | M14 melanoma 97.2%

Cc1ccc(S(=O)(=O)c2nc(-c3ccccc3)oc2S(C)=O)cc1 (stereo not given)
inactive: NCI-H23 lung 63.6% | NCI-H226 lung 62.6% | NCI-H322M lung 79.9% | HOP-62 NSCLC 78.5% | A549/ATCC NSCLC 69.8% | DU-145 prostate 47.3% | SF-268 CNS 55.9% | SF-295 CNS 84.3% | UACC-257 melanoma 46.5%
active: HOP-92 NSCLC -51.8% | NCI-H522 lung -74.5% | 786-0 renal -64.5% | COLO 205 colon -79.3% | K-562 leukemia -31.1% | MALME-3M melanoma -76.8% | MDA-MB-231 breast 4.23% | RXF 393 renal -33.4% | SF-539 CNS -22% | M14 melanoma -80.6%

CCOC(=O)C1=C(c2ccccc2)N=C2SC=C(c3cccc([N+](=O)[O-])c3)N2C1c1ccc(O)cc1 (stereo not given)
inactive: NCI-H23 lung 96.5% | NCI-H226 lung 96.8% | NCI-H322M lung 96.3% | HOP-62 NSCLC 98.6% | HOP-92 NSCLC 90.1% | NCI-H522 lung 93.8% | A549/ATCC NSCLC 100% | 786-0 renal 96.5% | COLO 205 colon 116% | DU-145 prostate 102% | K-562 leukemia 112% | MALME-3M melanoma 96.7% | MDA-MB-231 breast 93.2% | RXF 393 renal 89.1% | SF-268 CNS 94.3% | SF-295 CNS 101% | SF-539 CNS 98.8% | UACC-257 melanoma 96.1% | M14 melanoma 101%

CCOC(=O)C1=C(c2ccccc2)N=C2N(c3ccccc3)N=C(C(C)=O)N2C1c1ccc(Br)cc1 (stereo not given)
inactive: NCI-H23 lung 94.3% | NCI-H226 lung 96.1% | NCI-H322M lung 95.3% | HOP-62 NSCLC 103% | HOP-92 NSCLC 89.5% | NCI-H522 lung 95.3% | A549/ATCC NSCLC 91.2% | 786-0 renal 100% | COLO 205 colon 124% | DU-145 prostate 101% | K-562 leukemia 86.9% | MALME-3M melanoma 97.3% | MDA-MB-231 breast 89.2% | RXF 393 renal 66.8% | SF-268 CNS 92.6% | SF-295 CNS 90.3% | SF-539 CNS 96.3% | UACC-257 melanoma 93.4% | M14 melanoma 100%
